Screening results: PubChem BioAssay, National Center for Advancing Translational Sciences (NCATS)
Only some compounds are listed: those with a hit (about 10% of all), similar ones and a draw of the others.
PNC inhibitor: blocks assembly of the perinucleolar compartment | PC3M PTB-GFP, PNC prevalence imaging, 16 h; hits give low values | activity change (PNC), negative = inhibition, % at 10 µM | 3.1% of 140,000 active | AID 2417;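 active = readout at or below -70, meaning at least 70% loss of cells showing the perinucleolar compartment, a nuclear body marking cancer cells; inconclusive = readout between -30 and a set limit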;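 note: plate controls were DMSO wells for no effect and camptothecin positive control wells for full effect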
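PC3M cells stably expressing PTB-GFP, 750–1000 cells/well, treated 16 h at 37 °C with compound (23 nl of library stock), in duplicate. After paraformaldehyde fixation and Hoechst stain, imaged at 20x; PNC prevalence scored by image analysis.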
HPGD block: inhibitors of human 15-hydroxyprostaglandin dehydrogenase (HPGD). Potency, µM, without a hit: at the top dose activity change, negative = inhibition, hits mostly inhibitors. AID 894. 4.3% of 150,000 active. P15428. purified HPGD, NADH fluorescence kinetic, PGE2 substrate; note: potency is the fitted concentration of half-maximal effect
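20 nM HPGD preincubated 15 min at room temperature with compound in 50 mM Tris-HCl pH 8, 0.01% Tween 20. Started with 1 mM NAD+ and 30 uM prostaglandin E2; NADH fluorescence (360/450 nm) read 5 times over 30-s intervals, last minus first.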
Lamin A splicing: LMNA splicing modulation. AID 1487. HeLa LMNA splicing GFP/RFP minigene ratio, 48 h. Potency, µM (series often up to 46.1 µM), for the others: at the highest dose ratio change, negative = inhibition, hits mostly inhibitors. 0.01% of 200,000 active; active = well fitted inhibition curve with a large enough effect in the signal ratio, with a control signal flat, not every such curve was filed as active; inconclusive = small, poorly fitted or top-dose-only effect, or effect the other way, or a change in a side signal; the % refers to the signal ratio; note: potency is the fitted concentration of half-maximal effect
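S3 HeLa stable clones carrying a lamin A-EGFP splicing minigene plus DsRed2 were seeded at 600 cells/well in Opti-MEM with 2% FBS, pin-dosed and incubated 48 h at 37°C. Acumen cytometry (488 nm) gave the GFP/RFP total-intensity ratio.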
ALOX12 inhib: inhibitors of human 12-lipoxygenase (ALOX12); 0.12% of 150,000 active; Potency, µM (series often up to 57.1 µM), for the others: top-dose activity change, negative = inhibition, actives largely listed as inhibitors; purified 12-hLO, xylenol orange hydroperoxide absorbance; P18054; AID 1452; active = well fitted inhibition curve with a large enough effect; inconclusive = small, poorly fitted or top-dose-only effect; note: potency is the fitted concentration of half-maximal effect; nearly all actives have a fitted effect of over 55% in size
Target sequence (P18054 whole entry, looked up): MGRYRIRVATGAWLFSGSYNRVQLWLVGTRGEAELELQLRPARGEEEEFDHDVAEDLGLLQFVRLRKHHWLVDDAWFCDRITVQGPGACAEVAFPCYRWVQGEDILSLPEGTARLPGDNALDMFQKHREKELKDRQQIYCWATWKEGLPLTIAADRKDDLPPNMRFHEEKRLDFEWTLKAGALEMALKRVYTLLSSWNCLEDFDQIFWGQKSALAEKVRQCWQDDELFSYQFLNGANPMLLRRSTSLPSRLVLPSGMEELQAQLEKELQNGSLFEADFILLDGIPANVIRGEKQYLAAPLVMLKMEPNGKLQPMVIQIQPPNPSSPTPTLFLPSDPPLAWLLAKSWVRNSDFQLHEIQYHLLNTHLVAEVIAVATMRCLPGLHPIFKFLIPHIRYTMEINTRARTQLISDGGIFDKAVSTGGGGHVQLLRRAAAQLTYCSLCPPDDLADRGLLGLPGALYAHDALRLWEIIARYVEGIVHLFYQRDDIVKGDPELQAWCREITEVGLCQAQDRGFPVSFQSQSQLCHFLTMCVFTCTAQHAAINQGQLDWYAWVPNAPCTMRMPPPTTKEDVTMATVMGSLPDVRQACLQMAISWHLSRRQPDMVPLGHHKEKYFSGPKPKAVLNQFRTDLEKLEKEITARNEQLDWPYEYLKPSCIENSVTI
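Purified human 12hLO (150 nM final) was preincubated with compounds for 15 min at room temperature in 25 mM Hepes pH 7.0, 0.01% Triton X-100, then reacted with 40 uM arachidonic acid for 30 min. Hydroperoxide was detected with ferrous iron/xylenol orange.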
ALDH1A1 inh: inhibitors of human aldehyde dehydrogenase 1A1 | Purified ALDH1A1, NADH fluorescence, propionaldehyde substrate | 7.3% of 220,000 active | AID 1030 | P00352 | Potency, µM (titrated, usually from 75.3 µM), inactives show top-dose activity, negative = inhibition, hits mostly inhibitors;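 note: potency is the fitted concentration of half-maximal effect; plate controls were no enzyme wells and a reference inhibitor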
An asterisk follows results filed as active; ? = inconclusive; nt = not tested or not shown; [ ] = remark or other dose. Unless noted, calls come from the whole dose curve; as a rule, active = well fitted inhibition curve with a large enough effect (not every such curve was filed as active); inconclusive = small, poorly fitted or top-dose-only effect, or another doubt; inactive = no such curve, though single readings can be large or run the other way. Unless noted, % is set by controls: 0 for no effect and ±100 for the full control effect.

SMILES | PNC inhibitor | HPGD block | Lamin A splicing | ALOX12 inhib | ALDH1A1 inh
COc1cc(C(=O)NCC(c2ccc3c(c2)OCO3)N2CCOCC2)cc(OC)c1OC (stereo unspecified) | nt | nt | -11.7%[46 µM] | nt | nt
O=c1[nH]c2ccc(NC(=S)Nc3ccccc3Cl)cc2[nH]1 | 18.2 | 22.4µM* | -2.0% | -3.3% | 6.31µM*
COc1ccc(CNC(=S)NCc2ccc(OC(C)C)cc2)cc1 | -24.0 | -0.9% | ? | -25.3% | 14.1µM*
Cc1c(C(=O)O)c(=S)sn1CCOc1ccccc1 | 9.8 | 17.8µM* | -10.4% | -4.6% | -7.9%
Cn1c(SCc2nc(-c3ccc(Cl)cc3)no2)nnc1-c1cccs1 | -110.7* | -27.0% | -19.2% | -4.4% | 2.8%
CCCn1c2ccccc2c2nc3ccccc3nc21 | ? | -4.8% | ? | -6.3% | -10.6%
Cc1cc(Cl)ccc1NS(=O)(=O)c1ccc2c(c1)CCN2S(C)(=O)=O | nt | nt | -10.2%[46 µM] | nt | nt
COc1ccc(S(=O)(=O)N(C)CC(=O)NCc2ccco2)cc1 | 10.6 | -18.8% | 9.9% | -1.2% | 35.5µM*
CCOC(=O)c1c(NC(N)=O)sc(C)c1C | 23.1 | -5.5% | 10.6% | -5.5% | -11.6%
Cc1[nH]c2ccccc2c1Cc1n[nH]c(=S)o1 | ? | ? | -0.3% | -6.3% | ?
CCOc1ccccc1C(=O)NC1CC2CCCC(C1)N2Cc1nnnn1Cc1ccco1 (stereo unspecified) | -7.5 | 0.0% | ? | -2.2% | 1µM*
Cc1cc(NC(=O)C2CCCC2)nc2c1c(=O)oc1ccccc12 | 41.4 | -20.0% | 0.6% | 0.3% | 14.1µM*
COc1ccc(-n2cc(-c3ccccc3)nc2SC)cc1 | -84.9* | -19.7% | ? | -1.3% | 11.0%
COc1cc(/C=C/c2nc3cc(Cl)ccc3c(=O)n2-c2ccc(C)cc2C)cc(OC)c1OC | nt | nt | 9.9%[46 µM] | nt | nt
CCN1CCN(C(=O)c2ccc3c(c2)N(Cc2cccc(F)c2)C(=O)c2ccccc2S3)CC1 | nt | nt | 4.7%[46 µM] | nt | nt
CC(C)C(OC(=O)c1cccs1)C(=O)NCc1ccc2c(c1)OCO2 (stereo unspecified) | nt | nt | 14.8%[46 µM] | nt | -11.6%
CN1CCN(C(=S)c2ccc(Br)cc2)CC1 | -16.3 | nt | -12.3% | 1.6% | -38.8%
O=C(NCC1CCCO1)c1cc2ccccc2[nH]1 (stereo unspecified) | -123.3* | ? | 0.5% | -5.0% | -9.2%
COc1ccc2c(c1)sc1nc(-c3ccccc3)cn12 | -96.2* | -17.5% | ? | -3.7% | -11.0%
CCn1c(SCC(=O)c2ccc(Br)cc2)nnc1C(C)NC(=O)Cc1ccc(OC)cc1 (stereo unspecified) | 14.5 | -10.0% | 8.4% | 1.1% | 7.6%
CCOc1ccc(-n2c(N)c(C(=O)NCc3cccnc3)sc2=S)cc1 | -14.6 | 35.5µM* | 21.0% | -20.1% | ?
O=C(O)c1ccccc1SCC(=O)N1CCCCC1 | -6.4 | -6.1% | 3.5% | -2.8% | 10.5%
O=C(COC(=O)c1ccccc1NS(=O)(=O)c1cc([N+](=O)[O-])ccc1Cl)c1ccccc1 | nt | nt | -13.5%[9.22 µM] | nt | 9.8%
Cc1cc(C(=O)N/N=C/c2ccc(C)o2)c2ccccc2n1 | -94.3* | ? | ? | 3.0% | 4.4%
O=C(/C=C/c1ccccc1)NCCSCc1ccccc1 | ? | 3.16µM* | -3.6% | -0.6% | 1µM*
SMILES | PNC inhibitor | HPGD block | Lamin A splicing | ALOX12 inhib | ALDH1A1 inh
CCc1cc(-c2n[nH]c(=S)n2Cc2ccccc2)cs1 | 51.3 | 14.1µM* | -10.9% | -21.2% | 5.62µM*
OC(CCN1CCOCC1)(c1ccc(Cl)cc1)C1CCCCC1 (stereo unspecified) | -9.2 | 2.6% | -4.8% | -2.2% | 7.08µM*
Cc1cc(C(=O)CSc2nnc(N)s2)c(C)n1Cc1ccco1 | nt | nt | 11.8%[46 µM] | nt | -7.5%
O=C(Nc1ccc(F)c([N+](=O)[O-])c1)C(=O)c1c(O)[nH]c2ccccc12 | nt | nt | nt | nt | 12.6µM*
O=C(c1ccccc1)c1ccc(N2CCCC2)cc1 | 24.3 | 14.1µM* | ? | -9.5% | ?
CN1C(=O)NC(c2ccc(O)cc2)C(C(=O)c2cccs2)C1(O)C(F)(F)F (stereo unspecified) | 28.2 | -4.7% | -4.4% | -18.7% | 7.94µM*
Cc1ccc(C)c(C(=O)CSc2n[nH]c(-c3ccncc3)n2)c1 | -10.5 | nt | ? | -2.0% | 5.01µM*
Cc1cccc(-n2nnnc2SCC(=O)Nc2cccc(S(N)(=O)=O)c2)c1 | nt | nt | -2.1%[46 µM] | nt | 7.94µM*
O=C(NC(=S)NCC1CCCO1)c1ccccc1 (stereo unspecified) | -1.3 | -29.7% | ? | ? | 18.9%
COc1ccc(CCNC(=O)C(=O)NCc2ccc(C(C)C)cc2)cc1OC | -2.9 | -18.5% | 2.1% | 3.7% | 0.794µM*
Cc1cccc(CN2C(=O)c3ccccc3Sc3ccc(C(=O)NCc4cccs4)cc32)c1 | nt | nt | -26.2%[46 µM] | nt | nt
CCCc1cc2c(n1Cc1cc(F)cc(F)c1)C(C)C1CN(C(=O)c3ccccc3)C(C)(C(=O)OC)C21 (stereo unspecified) | nt | -12.1% | nt | -5.8% | -1.7%
Cc1ccc(CNC(=O)CCCNS(=O)(=O)c2cccc3nonc23)cc1 | 14.4 | -12.4% | 1.1% | -12.8% | 7.08µM*
COc1ccccc1CN1CC[C@@]2(CCCN(C(=O)c3ccco3)C2)C1 | nt | -7.2% | nt | 5.6% | ?
COC(=O)CSc1nnc(CNC(=O)c2ccccc2OC)n1C | -87.5* | -5.5% | 4.1% | -2.0% | -2.9%
COCCN(C(=S)Nc1c(C)cc(C)cc1C)C(C)c1cccnc1 (stereo unspecified) | -11.6 | 7.94µM* | 1.5% | -6.1% | ?
COc1cccc(CNC(=O)c2c(C)oc3nc(C)nc(N4CCOCC4)c23)c1 | nt | nt | 18.5%[46 µM] | nt | nt
Cc1ccc(N(CC(=O)NCCSCc2ccco2)S(=O)(=O)c2ccc(C)cc2)cc1 | -1.1 | -7.0% | 3.9% | -13.6% | -9.6%
COc1cc2c(C(=O)N3CCN(C)CC3)c(C)n(-c3ccccc3)c2cc1Br | 14.3 | -25.8% | 12.6% | 2.2% | ?
O=c1cnc2cnc(Oc3ccccc3)nc2n1C[C@H]1CCCO1 | nt | -14.0% | nt | -2.0% | ?
O=C(/C=C1\NC2(CCCC2)Cc2ccccc21)C(=O)N/N=C/c1ccccc1O | -12.5 | -20.9% | ? | 4.8% | 4.47µM*
Cc1nn(CC(O)c2ccccc2)c(C)c1Br (stereo unspecified) | 31.2 | -2.9% | 10.5% | 1.3% | 17.8µM*
Cn1c(=O)c2c(nc(N3CCCCCC3)n2Cc2cccc3ccccc23)n(C)c1=O | 18.2 | -26.3% | ? | -15.3% | 0.891µM*
CCOc1cccc(/C=C2\NC(=S)N(c3ccccc3)C2=O)c1O | nt | nt | nt | nt | 20µM*
FC(F)(F)c1cccc(NC(=S)Nc2ccc(Cl)cc2Cl)c1 | 56.3 | -6.7% | 1.9% | -7.0% | ?
COc1nc(-c2ccccc2)c2c(c1C#N)CC(C)(C)OC2 | 36.6 | -6.9% | 0.0% | -2.9% | ?
Cc1cc(C(=O)OCC(=O)N2CC(C)CC(C)C2)c(C)o1 (stereo unspecified) | 23.4 | -8.4% | 3.3% | 0.0% | 14.1µM*
